The panel holds about 83,000 compounds, 20% with a hit somewhere; the sample as a whole holds those more often.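 How to read the values: 0–100, growth inhibition (40 = 60% inhibited); 0, no net growth; -100 to 0, cell death (-40 = 40% of starting cells died; -100 = all dead).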 Active and inactive are the calls of the source. The calls were made as follows: active = growth percent below 10; inactive = the rest.
Experiments:
Test in all cases: NCI-60 one-dose screen, 48 h (100 = growth as untreated, 0 = no growth, -100 = all killed)
NCI-H23 lung = conditions: 10 µM unless noted
NCI-H226 lung = conditions: 10 µM unless noted
NCI-H322M lung = conditions: 10 µM unless noted
HOP-62 NSCLC = conditions: 10 µM unless noted
NCI-H460 lung = conditions: 10 µM unless noted
HOP-92 NSCLC = conditions: 10 µM unless noted
NCI-H522 lung = conditions: 10 µM unless noted
A549/ATCC NSCLC = conditions: 10 µM unless noted
786-0 renal = conditions: 10 µM unless noted
COLO 205 colon = conditions: 10 µM unless noted
DU-145 prostate = conditions: 10 µM unless noted
K-562 leukemia = conditions: 10 µM unless noted
MALME-3M melanoma = conditions: 10 µM unless noted
MDA-MB-231 breast = conditions: 10 µM unless noted
RXF 393 renal = conditions: 10 µM unless noted
SF-268 CNS = conditions: 10 µM unless noted
SF-295 CNS = conditions: 10 µM unless noted
SF-539 CNS = conditions: 10 µM unless noted
UACC-257 melanoma = conditions: 10 µM
M14 melanoma = conditions: 10 µM unless noted

Measured: growth

CN1CCN(Cc2ccc(NC(=O)c3cncc(C#Cc4cnc5ccc(NC6CCOCC6)nn45)c3)cc2C(F)(F)F)CC1
active: NCI-H23 lung -52.9% | NCI-H226 lung -53.1% | NCI-H322M lung -20% | HOP-62 NSCLC -0.603% | NCI-H460 lung -81.4% | HOP-92 NSCLC -29.2% | NCI-H522 lung -68.5% | A549/ATCC NSCLC -14.2% | 786-0 renal -88.3% | COLO 205 colon -90.6% | DU-145 prostate -95.2% | K-562 leukemia -12.8% | MALME-3M melanoma -86.5% | MDA-MB-231 breast -71.9% | RXF 393 renal -93.8% | SF-268 CNS -47.5% | SF-295 CNS -85.2% | SF-539 CNS -92.1% | UACC-257 melanoma -13.9% | M14 melanoma -97.2%

COc1ccc(NS(=O)(=O)c2ccc(-c3cnc(C4CC4)o3)cc2)cc1Cl
inactive: NCI-H23 lung 37.3% | NCI-H226 lung 35.5% | NCI-H322M lung 52.2% | HOP-62 NSCLC 30.2% | NCI-H460 lung 18.3% | HOP-92 NSCLC 55.4% | NCI-H522 lung 33.2% | A549/ATCC NSCLC 46.1% | 786-0 renal 46.7% | COLO 205 colon 12.4% | DU-145 prostate 24.1% | K-562 leukemia 10.1% | MALME-3M melanoma 50% | MDA-MB-231 breast 41.9% | SF-268 CNS 66.1% | SF-295 CNS 10.6% | SF-539 CNS 13.3% | UACC-257 melanoma 66.9% | M14 melanoma 21.1%
active: RXF 393 renal 0.101%

Oc1ccc(CSc2nnc(-c3ccncc3)o2)c2cccnc12
active: NCI-H460 lung 4.37% | HOP-92 NSCLC -20.8% | MALME-3M melanoma 2.27% | RXF 393 renal 7.2% | SF-295 CNS 3.07% | UACC-257 melanoma -2.73%
inactive: NCI-H23 lung 17.7% | NCI-H226 lung 22.7% | NCI-H322M lung 39.4% | HOP-62 NSCLC 12.3% | NCI-H522 lung 11.6% | A549/ATCC NSCLC 15.4% | 786-0 renal 31.3% | COLO 205 colon 68.4% | DU-145 prostate 26% | K-562 leukemia 14.7% | MDA-MB-231 breast 24.5% | SF-268 CNS 26.3% | SF-539 CNS 18% | M14 melanoma 25.4%

O=C(Nc1ccccc1)Nc1nc2ccc([N+](=O)[O-])cc2s1
active: NCI-H23 lung 0.812% | NCI-H226 lung 0.421% | HOP-62 NSCLC 8.52% | NCI-H460 lung 4.82% | HOP-92 NSCLC -22.2% | NCI-H522 lung 3.38% | A549/ATCC NSCLC 8.07% | COLO 205 colon -26.1% | K-562 leukemia 5.58% | MALME-3M melanoma -10.8% | MDA-MB-231 breast -5.6% | RXF 393 renal -21.6% | SF-295 CNS 2.83% | SF-539 CNS 9.38% | UACC-257 melanoma -8.53%
inactive: NCI-H322M lung 10% | 786-0 renal 14.1% | DU-145 prostate 14.7% | SF-268 CNS 13.4% | M14 melanoma 13%

C#C[C@]1(O)CC[C@H]2[C@@H]3CC=C4c5sc(Nc6cc(OC)ccc6OC)nc5CC[C@]4(C)[C@H]3CC[C@@]21C
inactive: NCI-H23 lung 33.9% | NCI-H226 lung 60.4% | NCI-H322M lung 62.2% | HOP-62 NSCLC 41.2% | NCI-H460 lung 26.6% | HOP-92 NSCLC 51.4% | NCI-H522 lung 63.8% | A549/ATCC NSCLC 38% | COLO 205 colon 18.5% | DU-145 prostate 43.8% | MALME-3M melanoma 14.4% | MDA-MB-231 breast 35.9% | SF-268 CNS 30.8%
active: 786-0 renal -2.79% | K-562 leukemia 6.54% | RXF 393 renal -57.4% | SF-295 CNS -67% | SF-539 CNS -19.4% | UACC-257 melanoma 0.933% | M14 melanoma -1.11%

CCOC(=O)c1ccc(N/C=C/C(=O)c2ccccc2)cc1
inactive: NCI-H23 lung 103% | NCI-H226 lung 105% | NCI-H322M lung 97% | HOP-62 NSCLC 111% | NCI-H460 lung 104% | HOP-92 NSCLC 124% | NCI-H522 lung 94.8% | A549/ATCC NSCLC 101% | 786-0 renal 94% | COLO 205 colon 101% | DU-145 prostate 101% | K-562 leukemia 98.8% | MALME-3M melanoma 107% | MDA-MB-231 breast 105% | RXF 393 renal 99% | SF-268 CNS 102% | SF-295 CNS 93.4% | SF-539 CNS 101% | UACC-257 melanoma 108% | M14 melanoma 97%

CCOC(=O)c1c(NCC(=O)Nc2cccc(Cl)c2)sc2c1CCCC2
inactive: NCI-H23 lung 66.5% | NCI-H226 lung 69.8% | NCI-H322M lung 91.4% | HOP-62 NSCLC 78.6% | NCI-H460 lung 92.5% | HOP-92 NSCLC 96.3% | NCI-H522 lung 65.9% | A549/ATCC NSCLC 101% | 786-0 renal 106% | COLO 205 colon 101% | DU-145 prostate 93.8% | K-562 leukemia 66% | MALME-3M melanoma 82.8% | MDA-MB-231 breast 86.5% | RXF 393 renal 87.3% | SF-268 CNS 84.8% | SF-295 CNS 80.1% | SF-539 CNS 92.5% | UACC-257 melanoma 99.1% | M14 melanoma 83.2%

Cc1ccc(-c2cc3nc(C(Cl)Cl)nc(-c4ccccc4)n3n2)cc1
inactive: NCI-H23 lung 95.4% | NCI-H226 lung 103% | NCI-H322M lung 74.3% | HOP-62 NSCLC 73.6% | NCI-H460 lung 46.9% | HOP-92 NSCLC 94.9% | NCI-H522 lung 98.1% | A549/ATCC NSCLC 77.5% | 786-0 renal 94.4% | COLO 205 colon 54.3% | K-562 leukemia 90.4% | MALME-3M melanoma 122% | MDA-MB-231 breast 79.7% | RXF 393 renal 70.4% | SF-268 CNS 89% | SF-295 CNS 79.8% | SF-539 CNS 90.8% | UACC-257 melanoma 112% | M14 melanoma 112%
active: DU-145 prostate 2.08%

Source: PubChem BioAssay (NCI)
